Results reported in the supplement of paper PMC11732987, “Enantioselective OTUD7B fragment discovery through chemoproteomics screening and high-throughput optimisation” (Communications Chemistry, 2025).

Experiments:
Assay in all cases: log2 ratio of Biotin-Ahx-Ub-VS probe labelling (fragment/DMSO); higher = less target engagement (more negative = stronger competition), active = hit call of the paper (q ≤ 0.05, log2 ratio ≤ -1)
Details in all cases: compound concentration: 200 uM; treatment time: 3 h
OTUD6B = target: T1, OTUD6B (UniProt Q8N6M0)
T1 sequence (whole entry): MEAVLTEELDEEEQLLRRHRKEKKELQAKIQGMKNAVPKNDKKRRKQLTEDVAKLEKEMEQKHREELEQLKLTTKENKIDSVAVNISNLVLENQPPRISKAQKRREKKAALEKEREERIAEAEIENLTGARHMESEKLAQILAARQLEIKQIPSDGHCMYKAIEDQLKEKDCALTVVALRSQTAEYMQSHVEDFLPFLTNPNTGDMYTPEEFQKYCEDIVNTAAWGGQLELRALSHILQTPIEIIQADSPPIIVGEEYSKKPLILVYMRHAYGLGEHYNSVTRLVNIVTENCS
Summary of the method: (§1)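 Lysate from HEK293T cells, 495 µg per sample in Tris/CHAPS/IGEPAL buffer with protease inhibitors, was treated for 3 h in triplicate with fragment at 200 µM or vehicle. Biotin-Ahx-Ub-VS was next added at 0.5 µM final for 1 h. The labelled DUBs were enriched with NeutrAvidin, digested with LysC and trypsin, and run by diaPASEF LC-MS/MS, with values given as average log2 fragment/vehicle ratios by unpaired t-test on global-median-normalised Spectronaut quantities of proteins with ≥2 unique peptides.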

OTUD7B = target: T2, OTUD7B (UniProt Q6GQQ9)
T2 sequence (whole entry): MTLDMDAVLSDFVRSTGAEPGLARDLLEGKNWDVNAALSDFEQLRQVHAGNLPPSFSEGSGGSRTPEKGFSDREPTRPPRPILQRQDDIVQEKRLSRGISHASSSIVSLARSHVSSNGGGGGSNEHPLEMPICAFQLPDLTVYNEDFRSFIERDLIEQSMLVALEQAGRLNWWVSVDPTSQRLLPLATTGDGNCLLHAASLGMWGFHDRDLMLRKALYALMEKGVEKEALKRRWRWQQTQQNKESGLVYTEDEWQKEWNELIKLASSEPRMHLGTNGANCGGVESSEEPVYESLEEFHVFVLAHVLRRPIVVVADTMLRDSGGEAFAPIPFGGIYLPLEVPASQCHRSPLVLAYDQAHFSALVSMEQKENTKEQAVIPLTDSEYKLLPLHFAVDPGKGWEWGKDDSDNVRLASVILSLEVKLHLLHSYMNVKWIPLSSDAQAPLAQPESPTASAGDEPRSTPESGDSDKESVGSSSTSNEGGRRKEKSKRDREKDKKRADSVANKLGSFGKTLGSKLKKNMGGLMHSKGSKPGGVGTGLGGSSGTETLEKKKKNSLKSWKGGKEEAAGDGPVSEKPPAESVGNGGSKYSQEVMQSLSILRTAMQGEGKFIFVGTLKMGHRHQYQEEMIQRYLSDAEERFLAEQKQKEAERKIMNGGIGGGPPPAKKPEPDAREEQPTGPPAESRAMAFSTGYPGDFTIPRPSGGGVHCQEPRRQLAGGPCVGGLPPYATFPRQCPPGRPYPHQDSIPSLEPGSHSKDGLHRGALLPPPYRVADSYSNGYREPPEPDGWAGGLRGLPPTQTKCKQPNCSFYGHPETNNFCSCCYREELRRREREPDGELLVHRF
Summary of the method: as §1

PRPF8 = PRPF8 (UniProt Q6P2Q9)
Summary of the method: as §1

PSMD7 = target: T3, PSMD7 (UniProt P51665)
T3 sequence (whole entry): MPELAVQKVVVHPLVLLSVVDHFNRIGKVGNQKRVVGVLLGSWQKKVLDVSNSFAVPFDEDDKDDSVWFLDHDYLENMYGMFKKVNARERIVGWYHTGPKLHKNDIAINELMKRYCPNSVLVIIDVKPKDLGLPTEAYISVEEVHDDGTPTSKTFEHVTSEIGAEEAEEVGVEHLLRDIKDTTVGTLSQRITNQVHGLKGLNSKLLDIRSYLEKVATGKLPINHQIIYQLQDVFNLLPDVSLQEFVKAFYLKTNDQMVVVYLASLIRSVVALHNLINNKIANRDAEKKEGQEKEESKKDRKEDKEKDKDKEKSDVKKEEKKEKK
Summary of the method: as §1

UCHL1 = UCHL1 (UniProt P09936)
Summary of the method: as §1

UCHL3 = target: T4, UCHL3 (UniProt P15374)
T4 sequence (whole entry): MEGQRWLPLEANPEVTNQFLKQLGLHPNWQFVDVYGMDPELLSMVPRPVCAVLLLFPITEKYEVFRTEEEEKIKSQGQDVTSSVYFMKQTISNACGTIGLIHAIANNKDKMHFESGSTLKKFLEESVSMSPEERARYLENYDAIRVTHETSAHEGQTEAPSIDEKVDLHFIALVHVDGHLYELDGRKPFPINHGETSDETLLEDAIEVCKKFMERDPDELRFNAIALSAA
Summary of the method: as §1

UCHL5 = target: T5, UCHL5 (UniProt Q9Y5K5)
T5 sequence (whole entry): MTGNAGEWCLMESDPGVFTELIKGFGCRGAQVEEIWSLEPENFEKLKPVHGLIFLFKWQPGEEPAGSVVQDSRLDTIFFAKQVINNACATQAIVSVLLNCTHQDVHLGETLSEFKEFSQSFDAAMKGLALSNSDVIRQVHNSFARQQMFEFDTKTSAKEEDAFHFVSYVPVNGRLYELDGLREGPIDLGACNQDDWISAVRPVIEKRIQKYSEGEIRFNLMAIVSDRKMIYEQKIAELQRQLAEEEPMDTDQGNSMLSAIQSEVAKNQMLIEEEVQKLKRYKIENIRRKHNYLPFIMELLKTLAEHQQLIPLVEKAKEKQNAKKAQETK
Summary of the method: as §1

USP10 = USP10 (UniProt Q14694)
Summary of the method: as §1

USP15 = target: T6, USP15 (UniProt Q9Y4E8)
T6 sequence (whole entry): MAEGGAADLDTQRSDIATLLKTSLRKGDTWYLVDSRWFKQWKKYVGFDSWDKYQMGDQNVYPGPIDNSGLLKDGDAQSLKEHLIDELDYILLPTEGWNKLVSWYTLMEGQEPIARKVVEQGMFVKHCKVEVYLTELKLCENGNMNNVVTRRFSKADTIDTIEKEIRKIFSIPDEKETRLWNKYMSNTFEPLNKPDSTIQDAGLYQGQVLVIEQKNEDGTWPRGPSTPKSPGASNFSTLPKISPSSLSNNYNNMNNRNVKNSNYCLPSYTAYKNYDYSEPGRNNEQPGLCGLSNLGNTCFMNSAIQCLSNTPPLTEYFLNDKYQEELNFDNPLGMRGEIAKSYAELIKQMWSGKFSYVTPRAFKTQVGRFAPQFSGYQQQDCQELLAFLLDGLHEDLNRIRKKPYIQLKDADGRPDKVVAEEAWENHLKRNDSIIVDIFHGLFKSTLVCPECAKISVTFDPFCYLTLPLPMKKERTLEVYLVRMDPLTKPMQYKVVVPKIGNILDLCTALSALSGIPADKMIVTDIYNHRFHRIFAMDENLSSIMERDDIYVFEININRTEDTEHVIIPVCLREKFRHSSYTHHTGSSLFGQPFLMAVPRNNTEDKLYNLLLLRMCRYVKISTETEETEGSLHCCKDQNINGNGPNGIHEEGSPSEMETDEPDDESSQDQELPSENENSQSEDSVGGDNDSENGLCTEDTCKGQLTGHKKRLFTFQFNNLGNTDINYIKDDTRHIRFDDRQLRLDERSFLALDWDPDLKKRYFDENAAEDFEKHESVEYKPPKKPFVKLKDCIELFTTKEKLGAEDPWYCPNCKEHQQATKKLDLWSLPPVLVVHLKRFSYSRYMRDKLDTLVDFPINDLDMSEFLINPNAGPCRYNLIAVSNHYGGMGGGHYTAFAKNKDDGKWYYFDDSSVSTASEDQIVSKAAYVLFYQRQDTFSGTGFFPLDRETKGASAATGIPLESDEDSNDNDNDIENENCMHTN
Summary of the method: as §1

USP16 = USP16 (UniProt Q9Y5T5)
Summary of the method: as §1

Measured: log2 ratio of Biotin-Ahx-Ub-VS probe labelling

Sequence of UCHL1 (P09936 whole entry, looked up): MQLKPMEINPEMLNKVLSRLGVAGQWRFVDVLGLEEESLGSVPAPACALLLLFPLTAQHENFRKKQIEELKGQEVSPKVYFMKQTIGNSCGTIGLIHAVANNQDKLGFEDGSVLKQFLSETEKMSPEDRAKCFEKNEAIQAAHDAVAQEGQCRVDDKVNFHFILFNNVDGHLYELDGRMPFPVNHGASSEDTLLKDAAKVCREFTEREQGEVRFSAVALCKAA
Sequence of USP10 (Q14694 whole entry): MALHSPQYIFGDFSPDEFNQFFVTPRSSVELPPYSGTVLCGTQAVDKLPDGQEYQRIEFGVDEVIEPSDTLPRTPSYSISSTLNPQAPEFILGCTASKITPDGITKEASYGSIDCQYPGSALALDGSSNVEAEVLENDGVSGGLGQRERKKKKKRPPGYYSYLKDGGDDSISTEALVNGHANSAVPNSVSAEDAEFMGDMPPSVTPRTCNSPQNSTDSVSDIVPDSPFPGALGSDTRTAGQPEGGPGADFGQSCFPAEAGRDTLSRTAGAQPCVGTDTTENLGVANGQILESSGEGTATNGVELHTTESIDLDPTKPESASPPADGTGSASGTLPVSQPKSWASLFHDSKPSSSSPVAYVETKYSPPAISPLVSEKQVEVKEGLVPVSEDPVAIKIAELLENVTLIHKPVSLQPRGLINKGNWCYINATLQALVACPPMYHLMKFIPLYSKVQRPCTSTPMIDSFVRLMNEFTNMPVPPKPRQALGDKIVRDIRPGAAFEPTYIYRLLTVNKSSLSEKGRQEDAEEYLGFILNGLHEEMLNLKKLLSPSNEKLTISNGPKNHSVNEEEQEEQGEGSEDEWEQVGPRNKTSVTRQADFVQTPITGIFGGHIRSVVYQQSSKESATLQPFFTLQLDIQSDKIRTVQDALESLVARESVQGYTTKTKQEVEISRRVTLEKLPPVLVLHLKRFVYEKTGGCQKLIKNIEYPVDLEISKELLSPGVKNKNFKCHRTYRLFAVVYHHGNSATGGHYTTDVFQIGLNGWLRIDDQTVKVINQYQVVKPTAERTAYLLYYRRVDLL
Sequence of USP16 (Q9Y5T5 whole entry, looked up): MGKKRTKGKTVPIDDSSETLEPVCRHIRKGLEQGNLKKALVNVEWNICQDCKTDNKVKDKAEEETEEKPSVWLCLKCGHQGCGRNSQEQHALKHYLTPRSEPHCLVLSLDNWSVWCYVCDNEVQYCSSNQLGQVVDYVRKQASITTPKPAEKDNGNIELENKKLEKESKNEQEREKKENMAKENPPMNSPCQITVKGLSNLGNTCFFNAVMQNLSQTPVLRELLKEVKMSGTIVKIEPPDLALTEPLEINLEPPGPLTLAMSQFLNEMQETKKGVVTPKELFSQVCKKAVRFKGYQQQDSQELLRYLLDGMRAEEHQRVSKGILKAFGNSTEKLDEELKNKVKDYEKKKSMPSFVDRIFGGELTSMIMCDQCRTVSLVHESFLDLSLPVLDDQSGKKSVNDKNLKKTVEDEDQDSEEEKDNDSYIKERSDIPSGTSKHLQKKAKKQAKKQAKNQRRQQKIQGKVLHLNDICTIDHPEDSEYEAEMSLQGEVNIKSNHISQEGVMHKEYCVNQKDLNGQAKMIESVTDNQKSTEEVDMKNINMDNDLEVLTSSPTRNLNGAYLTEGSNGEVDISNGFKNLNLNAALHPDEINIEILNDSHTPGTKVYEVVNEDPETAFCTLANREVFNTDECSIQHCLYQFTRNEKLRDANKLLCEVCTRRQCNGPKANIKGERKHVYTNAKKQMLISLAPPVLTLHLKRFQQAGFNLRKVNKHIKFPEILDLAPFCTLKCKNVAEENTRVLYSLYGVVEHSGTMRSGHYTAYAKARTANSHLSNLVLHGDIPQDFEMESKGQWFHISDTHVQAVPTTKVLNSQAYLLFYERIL

Cc1ccn2cc(CNC(=O)CCl)nc2c1.Cl
inactive: OTUD6B -0.283 | OTUD7B -0.682 | PRPF8 0.0356 | PSMD7 -0.104 | UCHL1 -0.67 | UCHL3 -0.0928 | UCHL5 -0.311 | USP10 0.0849 | USP15 -0.244 | USP16 0.0424
